High-throughput results from PubChem BioAssay.
Tau fibril ThT: tau fibrillization inhibition (ThT binding). P10636. recombinant tau K18 P301L, heparin-induced fibrillization, ThT fluorescence. Potency, µM (top dose mostly 57.4 µM), actives largely listed as inhibitors. 270,000 compounds, 2.1% hits. AID 1460; also: nearly all actives have a fitted effect of over 55% in size
Target sequence (P10636 561-689 P618L limits assumed): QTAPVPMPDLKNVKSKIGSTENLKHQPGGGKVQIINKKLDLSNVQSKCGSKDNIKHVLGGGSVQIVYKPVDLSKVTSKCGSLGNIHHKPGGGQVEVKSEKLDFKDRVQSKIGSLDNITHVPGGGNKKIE
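Fibril formation assay: tau K18 P301L at 15 uM with trace Alexa 594 label, heparin inducer 20 uM, pH 7 sodium acetate buffer, 37 C for 6 hr; endpoint ThT signal.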
Tau fluor counter: counter-screen for tau fibril formation inhibitors. 280,000 compounds, 0.93% hits. tau K18 P301L (four-repeat tau fragment) Alexa594 fluorescence, heparin fibrillization. Potency, µM (series often up to 57.7 µM). AID 1463; also: nearly all actives have a fitted effect of over 55% in size
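Human K18 P301L tau (15 uM unlabeled plus 0.24 uM Alexa 594-labeled, final) in 100 mM sodium acetate pH 7 was mixed with compound and 20 uM heparin and incubated 6 hr at 37 C.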
KDM4E inh: JMJD2E (human) inhibition | Potency, µM (doses to about 57.1 µM), most hits filed as inhibitors | B2RXH2 | AID 2147 | 230,000 compounds, 1.6% hits | JMJD2E catalytic domain, FDH-coupled NADH fluorescence (FDH is formaldehyde dehydrogenase); also: nearly all actives have a fitted effect of over 50% in size
RGS12 GoLoco inh: inhibitors of human Gai1-RGS12 GoLoco interaction (red fluorophore) | P63096 | Gai1:RGS12 GoLoco peptide FP, rhodamine, 10 min | Potency, µM (top dose mostly 61.6 µM), most hits filed as inhibitors | 230,000 compounds, 0.44% hits | AID 880; active = well fitted inhibition curve with a large enough effect, not every such curve was filed as active; inactive = no such curve, though single readings can be large or run the other way; also: nearly all actives have a fitted effect of over 30% in size
Target sequence (P63096 whole entry, looked up): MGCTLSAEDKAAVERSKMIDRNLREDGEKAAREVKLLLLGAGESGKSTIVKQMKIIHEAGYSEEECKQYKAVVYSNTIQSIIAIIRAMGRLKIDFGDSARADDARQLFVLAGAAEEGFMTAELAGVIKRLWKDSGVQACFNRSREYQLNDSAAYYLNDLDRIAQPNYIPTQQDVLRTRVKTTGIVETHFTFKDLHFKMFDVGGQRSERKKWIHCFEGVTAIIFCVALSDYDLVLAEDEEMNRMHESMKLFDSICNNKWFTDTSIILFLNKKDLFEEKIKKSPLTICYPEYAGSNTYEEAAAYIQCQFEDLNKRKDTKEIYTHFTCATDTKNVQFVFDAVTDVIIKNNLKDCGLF
Tau fibril FP: inhibitors of human tau fibril formation. 280,000 compounds, 0.39% hits. AID 1468. Potency, µM (series often up to 57.7 µM), most hits filed as inhibitors. P10636. K18 P301L tau heparin fibrillization, Alexa594 FP, 6 h; also: nearly all actives have a fitted effect of over 55% in size
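Compound effects on tau fibrillization are measured by Alexa 594 fluorescence polarization (ex 555, em 632 nm). K18 P301L tau is used at 15 uM with 0.24 uM labeled tracer, and 20 uM heparin induces aggregation over 6 hr at 37 C.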
Large screens that a line does not name were inactive; ! = not confirmed by another sample; [ ] = dose if it differs, or a comment. In the library only some 3.4% were active in any assay of this set; here they are far more common. Unless noted, calls follow the shape of the dose curve; as a rule, active = well fitted curve in the direction sought with a large enough effect; inconclusive = small, poorly fitted or top-dose-only effect, or another doubt; inactive = no such curve, though single readings can be large; an effect the other way counts as inactive or inconclusive.

COCCNC(=O)CSc1nc(-c2cc(OC)c(OC)c(OC)c2)[nH]c1-c1ccc(Cl)cc1	Tau fibril ThT inconclusive, Tau fluor counter 16µM[quencher], Tau fibril FP inconclusive (no result: KDM4E inh, RGS12 GoLoco inh)
CCc1nc(SC)ncc1C(=O)N1CCN(c2cc(C)ccc2C)CC1	none (no result: KDM4E inh, RGS12 GoLoco inh)
CCOC(=O)c1c(C)oc2nc(C)nc(N3CCN(c4cccc(C)c4C)CC3)c12	Tau fibril ThT inconclusive (no result: KDM4E inh, RGS12 GoLoco inh)
CN(C)c1ccc(/C=N/NC(=O)CCc2c[nH]c3ccccc23)cc1	Tau fibril ThT 8.9µM, Tau fluor counter inconclusive, KDM4E inh inconclusive
COc1ccc(CN2C=C3C(=O)C(C)(OC(=O)C4CCCC4)C(=O)C=C3C=C2c2ccsc2)cc1 (stereo not drawn)	Tau fibril ThT 18µM!, KDM4E inh inconclusive, Tau fibril FP inconclusive
O=C(Nc1ccccc1)C1=C(c2ccccc2)S(=O)(=O)CCS1(=O)=O	Tau fibril ThT 28µM, Tau fibril FP 22µM
COc1ccc(-c2nc(SCC(=O)NC3CCCC3)c(-c3ccc(OC)cc3)[nH]2)cc1	Tau fibril ThT inconclusive, Tau fluor counter 13µM![quencher]
O=C(Nc1nc(-c2ccco2)c(-c2ccco2)s1)C1CC(=O)N(c2ccc3c(c2)OCCO3)C1 (stereo not drawn)	Tau fibril ThT 14µM, Tau fluor counter inconclusive, KDM4E inh inconclusive, Tau fibril FP inconclusive
COC(=O)c1cc(OC)c(OC)cc1NCC(=O)Nc1cccc(C(F)(F)F)c1	Tau fibril ThT inconclusive, Tau fluor counter 18µM[quencher], KDM4E inh inconclusive, Tau fibril FP inconclusive
COc1ccc2c(c1)c1c(c(=O)n(-c3cc(Cl)ccc3C)c(=O)n1Cc1ccc(F)cc1)n2C	none (no result: KDM4E inh, RGS12 GoLoco inh)
CC(=O)N1c2ccc(S(=O)(=O)NCC3CCC(C(=O)Nc4cccc(C)c4C)CC3)cc2CC1C (stereo not drawn)	none (no result: KDM4E inh, RGS12 GoLoco inh)
COC(=O)C1=C(C)NC(=O)/C1=C\c1ccc2c(c1)OCO2	Tau fibril ThT 13µM
COc1ccc(C2C(=O)c3ccccc3C2=O)cc1	Tau fibril ThT inconclusive, Tau fibril FP inconclusive
C/C(=N\NC(=O)CCc1c[nH]c2ccccc12)c1ccc([N+](=O)[O-])cc1	Tau fibril ThT 10µM, Tau fluor counter inconclusive
COc1cc(OC)c(OC)cc1CNc1sc2c(c1C(=O)Nc1ccccc1OC)CCC2	Tau fibril ThT inconclusive (no result: KDM4E inh, RGS12 GoLoco inh)
CCC(Cc1ccccc1)NC(=O)c1csc2c1CCCCC2 (stereo not drawn)	none (no result: KDM4E inh, RGS12 GoLoco inh)
Cc1oc(C)c2c(=O)ccc3c(c12)OC(N)=C(C#N)C3c1ccccc1Cl (stereo not drawn)	Tau fibril ThT 20µM, Tau fluor counter inconclusive, KDM4E inh 18µM, Tau fibril FP inconclusive
COc1ccc(N=Cc2c(O)[nH]c3ccccc23)cc1	Tau fibril ThT inconclusive, Tau fluor counter inconclusive
Cc1cccc(C)c1OCC(=O)N=Nc1c(O)[nH]c2ccc(Br)cc12	Tau fibril ThT inconclusive, Tau fluor counter inconclusive
O=C(O)CSCC(=O)Nc1cc(C(F)(F)F)ccc1Cl	none
COc1ccc(OCC(=O)Nc2cccc(-c3nc4ccccc4[nH]3)c2)cc1	Tau fibril ThT inconclusive, Tau fluor counter 20µM[quencher], KDM4E inh inconclusive, Tau fibril FP inconclusive
CCCCC(=O)/C=C/n1c(=S)oc2ccccc21	Tau fibril ThT 14µM, Tau fibril FP inconclusive
Cc1ccc(NC(=O)C2CCN(C(=O)c3cnn(-c4ccccc4)c3-n3cccc3)CC2)cc1C	none (no result: KDM4E inh, RGS12 GoLoco inh)
Cc1nc(S/C(=C/c2ccc(-c3ccc(Cl)cc3)o2)C(=O)O)n[nH]1	Tau fibril ThT 2µM, Tau fluor counter inconclusive
CN1CCc2c(sc3c2C(=O)NC(/C=C\c2ccccc2)N3)C1 (stereo not drawn)	Tau fibril ThT 18µM, KDM4E inh inconclusive
Cc1nc(S/C(=C/c2ccc(-c3ccc(C(=O)O)cc3)o2)C(=O)O)n[nH]1	Tau fibril ThT 4.5µM
CCCOc1ccc(C(=O)Nc2cccc(-c3nc4ccccc4[nH]3)c2)cc1	Tau fibril ThT inconclusive, Tau fluor counter 10µM[quencher], Tau fibril FP 25µM (no result: KDM4E inh, RGS12 GoLoco inh)
Cc1ccc(C(=O)N/C(=C\c2ccc(-c3ccc([N+](=O)[O-])cc3)o2)C(=O)NC2CCS(=O)(=O)C2)cc1 (stereo not drawn)	Tau fibril ThT 6.3µM, Tau fluor counter inconclusive
O=C(N/N=C/c1cc(Br)ccc1O)c1ccncc1	KDM4E inh 28µM, Tau fibril FP inconclusive
CCOc1ccc(/C=N/NC(=O)Cc2csc(Nc3cccc(C(F)(F)F)c3)n2)cc1	Tau fibril ThT inconclusive, Tau fluor counter 10µM[quencher]
Cc1nn(-c2ccccc2)c(N)c1C(O)(C(F)(F)F)C(F)(F)F	none
COc1cc(/C=C/C(=O)N2CCCN(C(=O)/C=C/c3cc(OC)c(OC)c(OC)c3)CC2)cc(OC)c1OC	none
CC(=O)N1CCN(c2cc(N3CCc4ccccc4C3)c(F)cc2[N+](=O)[O-])CC1	Tau fibril ThT 16µM
Cc1ccc(Cl)cc1-c1ccc(C=Nc2ccc(N3CCOCC3)cc2)o1	Tau fibril ThT inconclusive
COc1ccc(NS(=O)(=O)c2ccc(NS(=O)(=O)c3ccc4c(c3)OCCO4)cc2)cc1	Tau fluor counter inconclusive, Tau fibril FP inconclusive (no result: KDM4E inh, RGS12 GoLoco inh)
CCOc1ccc(N2Nc3n[nH]c(N)c3N2)cc1	Tau fibril ThT 13µM, Tau fluor counter inconclusive
N=C1S/C(=C\c2ccc(-c3cccc(Cl)c3)o2)C(=O)N1c1nccs1	Tau fibril ThT 3.5µM
CNCc1ccccc1Sc1ccc(O)c(O)c1	Tau fibril ThT 4µM, Tau fluor counter inconclusive, KDM4E inh 14µM, Tau fibril FP 8.9µM
O=C(/C=C/c1cccs1)Nc1scc(-c2ccccc2)c1C(=O)O	Tau fibril ThT inconclusive, KDM4E inh 5µM
Cc1ccc(/C([O-])=C(/C(=S)NCc2ccco2)[n+]2ccccc2)cc1	Tau fibril ThT inconclusive
COc1ccc(NC(=O)CSc2n[nH]c(-c3ccccc3)n2)cc1Cl	Tau fluor counter inconclusive, Tau fibril FP inconclusive (no result: KDM4E inh, RGS12 GoLoco inh)
CC(C)OCCCn1c(=O)c2ccccc2n2c(-c3cc(Cl)ccc3O)nnc12	none (no result: KDM4E inh, RGS12 GoLoco inh)
COc1cc(/C=C/C(=O)N2CCC=CC2=O)cc(OC)c1OC	Tau fibril ThT 8.9µM, Tau fibril FP inconclusive
O=C(NCCSc1c[nH]c2ccccc12)c1ccccc1Cl	Tau fluor counter inconclusive (no result: KDM4E inh, RGS12 GoLoco inh)
COc1ccc2cc(C3CC(c4ccco4)=NN3S(C)(=O)=O)c(Cl)nc2c1 (stereo not drawn)	Tau fibril ThT inconclusive
Cc1cc(O)c(-c2cc(O)c(C)cc2O)cc1O	Tau fibril ThT 7.9µM, Tau fluor counter inconclusive, KDM4E inh inconclusive, RGS12 GoLoco inh 0.32µM!, Tau fibril FP 14µM
COc1ccc(-c2[nH]c(-c3ccc(Cl)cc3)nc2SCC(=O)NCC2CCCO2)cc1 (stereo not drawn)	Tau fibril ThT inconclusive, Tau fluor counter 13µM[quencher] (no result: KDM4E inh, RGS12 GoLoco inh)
Cc1ccc(N=Nc2c(O)ccc3cc(S(=O)(=O)O)ccc23)cc1	none (no result: Tau fibril ThT, Tau fluor counter, KDM4E inh, Tau fibril FP)
Nc1ccc(C(=O)O)c(O)c1	Tau fibril ThT inconclusive, Tau fluor counter inconclusive, KDM4E inh 7.1µM!
Cc1cccc(N=Nc2c(C)[nH]n(C(N)=S)c2=O)c1C	Tau fibril ThT 7.9µM
